Assay outcomes: PubChem BioAssay, National Center for Advancing Translational Sciences (NCATS)
Shown are actives, neighbours in structure and some others; about 17% of the full set was active somewhere.
TDP1 block = blocks human tyrosyl-DNA phosphodiesterase 1; AID 485290; 350,000 tested, 0.28% active; Potency, µM (top dose mostly 130 µM), for the others: top-dose activity change, negative = inhibition, actives largely listed as inhibitors; Q9NUW8; recombinant TDP1, AlphaScreen DNA substrate cleavage; note: % is set by controls: 0 for no effect and ±100 for the full control effect; nearly all actives have a fitted effect of over 40% in size
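Compounds were preincubated with Tdp1 (1 nM final) for 15 min at room temperature before substrate (15 nM final) started a 5 min reaction; beads (10 ug/ml final) were then added for 10 min before AlphaScreen detection.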
DT40 TDP1 no CPT = qHTS for Inhibitors of human tyrosyl-DNA phosphodiesterase 1 (TDP1): qHTS in cells in absence of CPT; 420,000 tested, 15% active; AID 686978, 2013; Potency, µM (titrated, usually from 46.2 µM), for the others: at the top dose activity change, negative = growth inhibition, actives largely listed as inhibitors; DT40 Tdp1-/- hTDP1 cells, no CPT, ATP luminescence, 48 h; note: % is set by controls: 0 for no effect and ±100 for the full control effect; nearly all actives have a fitted effect of over 55% in size
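Chicken DT40 Tdp1-/- cells complemented with human TDP1, screened without camptothecin (DMSO vehicle only), 400 cells/well. Compounds pin-transferred, cells incubated at 37 °C for at least 48 hr. Growth read as ATP-dependent luminescence (CellTiter-Glo, 30 min at RT).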
DT40 TDP1 CPT = DT40-hTDP1 cell growth loss with CPT; chicken DT40 Tdp1-/-;hTDP1 cells + 20 nM CPT, ATP luminescence, 48 h; Potency, µM (doses to about 46.2 µM), for the others: at the top dose activity change, negative = growth inhibition, most hits filed as inhibitors; 420,000 tested, 12% active; AID 686979; note: % is set by controls: 0 for no effect and ±100 for the full control effect; nearly all actives have a fitted effect of over 55% in size
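Chicken DT40 Tdp1-/- cells complemented with human TDP1, 400 cells/well, exposed to compounds plus 20 nM camptothecin for at least 48 h at 37 C; viability read as ATP content by CellTiter-Glo luminescence.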
ClpP mod = qHTS Assay for Activators of ClpP | 340,000 tested, 1.9% active | AID 651965, 2013 | Potency, µM (series often up to 57.5 µM), for inactives: at the top dose activity change, negative = active | purified B. subtilis ClpP, FRET peptide cleavage, 20 min | ATP-dependent Clp protease proteolytic subunit (Bacillus subtilis (strain 168)), P80244; active = well fitted falling curve with a large enough effect; inconclusive = small, poorly fitted or top-dose-only effect; inactive = no such curve, though single readings can be large or run the other way; note: the source files actives as falling curves though it sought activators and does not explain the sign; nearly all actives have a fitted effect of over 65% in size
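Purified B. subtilis ClpP, 10 microg/mL final in Tris/HCl pH8 with KCl, BSA, glycerol and Tween-20, cleaved an Abz/nitrotyrosine-quenched decapeptide. Fluorescence (ex 320, em 430) was read at 0 and 20 min at room temperature. Delta was normalized to 5.8 microM ADEP and DMSO/no-enzyme controls.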
* = called active by the depositor; ? = inconclusive; . = not tested or not shown; ! = not active in a repeat. Unless noted, calls come from the whole dose curve; as a rule, active = well fitted curve in the direction sought with a large enough effect; inconclusive = small, poorly fitted or top-dose-only effect, or another doubt; inactive = no such curve, though single readings can be large; an effect the other way counts as inactive or inconclusive. Potency is the fitted concentration of half-maximal effect.

SMILES	TDP1 block	DT40 TDP1 no CPT	DT40 TDP1 CPT	ClpP mod
COc1cccc(CNC(=O)C2CCCN(S(=O)(=O)N(C)c3ccc(F)cc3)C2)c1OC (stereo not given)	-2.6%	3.66µM*	3.26µM*	-2.0%
COC(=O)c1ccccc1NC(=O)CN1CCC(n2nnc3cc(C(F)(F)F)ccc32)CC1	7.9%	-28.7%	-3.1%	0.0%
CSc1ccccc1NC(=S)NC1CCCC1	3.9%	10.0%	-3.9%	1.3%
Oc1ccc(Cl)cc1C1C=C(c2ccc3c(c2)OCO3)NC(c2ccc(Br)cc2)N1 (stereo not given)	4.6%	?	15.8µM*	-13.5%
Cc1ccc(Cn2c(N)c(S(=O)(=O)c3cccs3)c3nc4ccccc4nc32)cc1	-1.0%	?	-18.7%	3.16µM*
CCN(/C=N/c1sc2c(c1C#N)CCCCC2)CC	4.0%	20.6µM*	?	4.2%
O=c1[nH]c2ccc(NCc3ccc(-c4ccccc4)o3)cc2[nH]1	-4.7%	-11.7%	-6.7%	11.3%
CN(Cc1cnn(-c2ccccc2)c1)C(=O)C1CCC(=O)N(C2CC2)C1 (stereo not given)	3.2%	-19.1%	-5.7%	1.5%
Cc1ccccc1NS(=O)(=O)c1cc(C(=O)Nc2ccccc2-c2ccccc2)ccc1Cl	1.1%	-18.2%	-20.5%	-8.6%
Cc1cc(C)cc(C(=O)N2CC(=O)Nc3ccccc32)c1	-10.1%	0.581µM*	0.92µM*	-13.2%
O=C(Nc1ccc2c(c1)Cc1cc([N+](=O)[O-])ccc1-2)C(F)(F)F	.	6.51µM*	?	-7.1%
CCCc1cc(=O)oc2cc(OCC(=O)NCCCN3CCOCC3)ccc12	0.0%	-2.0%	18.2%	.
CCCN1C(=O)c2ccccc2NC1c1ccc(OC)c(COc2cccc(OC)c2)c1 (stereo not given)	-0.5%	15.8µM*	?	4.3%
Cc1cc[n+](CCC2CCCCC2)cc1	.	11.2µM*	10µM*	-0.6%
CCc1nc2ccc(C(=O)NCc3ccccc3OC)cn2c1N(CC)CCOC	.	16.4µM*	16.4µM*	1.0%
COc1ccc(/C=C/C(=O)Nc2cccnc2Cl)cc1	.	-6.8%	-12.5%	-8.8%
O=C(Nc1ccon1)C1CCN(S(=O)(=O)c2cccs2)CC1	2.4%	23.1µM*	?	25.1µM*
CCOC(=O)C1=CCN(S(=O)(=O)c2ccc(C)cc2)C1c1cccc(Cl)c1 (stereo not given)	.	23.1µM*	?	-3.3%
CCCN(C)C1CN(Cc2cn(Cc3ccc(F)cc3)nn2)S(=O)(=O)C1 (stereo not given)	.	-8.9%	6.4%	-1.4%
O=C(CC1N=C2c3ccccc3N=C(SCc3ccccc3F)N2C1=O)NCCc1ccccc1 (stereo not given)	3.4%	20.6µM*	20.6µM*	4.4%
CN(C)C(=O)c1ccc(-c2cc(NCc3cccnc3)ncn2)cc1	.	3.7%	12.3%	.
COc1cc(/C=C2\C(=O)ON=C2c2ccccc2)cc(Cl)c1O	2.7%	18.4µM*	16.4µM*	.
Cc1ccc(C(=O)NCCN2C3=NC[C@H](Cc4ccc(O)cc4)N3C[C@H]2Cc2ccc(O)cc2)cc1Br	.	16.4µM*	?	-0.9%
C=C(C)Cn1c2ccc(NC(=O)NCCc3ccccc3)cc2c(=O)n1C	.	-15.3%	-13.3%	4.7%
Cc1ccc(C)c(N2CCN(c3ncnc4c3nc3n4CCCCC3)CC2)c1	-1.2%	?	?	-1.1%
SMILES	TDP1 block	DT40 TDP1 no CPT	DT40 TDP1 CPT	ClpP mod
CCOc1ccc(C(=O)NCC(c2cccs2)N(C)C)cc1 (stereo not given)	2.6%	-18.7%	?	-1.9%
Cc1nnc(NC(=O)c2ccc(S(=O)(=O)N3CCc4ccccc4C3)cc2)o1	10.8%	?	?	-2.1%
CNC(=O)c1c(NC(=O)c2ccc(S(=O)(=O)N3CCC(C)CC3)cc2)sc2c1CCC2	1.1%	23.1µM*	?	0.1%
O=c1c(-c2cccc(Cl)c2)nc2cncnc2n1Cc1ccc(F)cc1	.	-21.3%	1.3%	.
COC(=O)c1ccc2oc(=O)c(S(=O)(=O)c3ccc(C)cc3)cc2c1	0.0%	1.2%	-13.6%	-8.4%
CCOc1ccc(NC(=O)C(C)n2c(=O)cc(C)c3c(C)nn(-c4ccccc4)c32)cc1 (stereo not given)	3.2%	?	?	-0.7%
O=C(Cc1ccc(NC(=O)C2CCCN(C(=O)CCc3ccccc3)C2)cc1)Nc1cccc(C(=O)N2CCCC2)c1 (stereo not given)	.	13µM*	23.1µM*	1.0%
COc1ccc(S(=O)(=O)Nc2cc3c(cc2NCc2ccccc2)n(C)c(=O)n3C)cc1	5.0%	?	8.2µM*	4.1%
CN(C)CCNC(=O)Cn1c(=O)c2cccn2c2ccc(F)cc21	3.9%	16.4µM*!	23.1µM*!	?
O=C(CSc1nnc(SCc2cccc3ccccc23)s1)Nc1ccc(C(=O)O)cc1	3.1%	20.6µM*	18.4µM*	.
COc1ccc(CC(N)c2csc(NC(=O)Nc3cccc(C(F)(F)F)c3)n2)cc1 (stereo not given)	.	?	?	-0.2%
OC(COc1cccc2ccccc12)CN1CCN(c2ccccc2)CC1 (stereo not given)	8.8%	?	18.4µM*	-9.4%
CCCn1c(NC(=O)C2CCN(C(=O)c3ccccc3C)CC2)nc2ccccc21	.	?	16.4µM*	-3.4%
Cc1ccc2nc(-c3ccc(Cl)cc3)c(Cc3ccccn3)n2c1	.	16.4µM*	18.4µM*	4.8%
Clc1cccc(Cc2c(-c3ccco3)nc3c4ccccc4ccn23)c1	.	?	?	4.6%
C[n+]1ccc(/C=C/c2c[nH]c3ccc(F)cc23)cc1	.	0.82µM*	1.64µM*	0.8%
O/N=C(\c1ccccc1)C(O)c1ccccc1 (stereo not given)	.	?	-6.1%	.
CCOC(=O)c1c(C)c(C(=O)NCCOC)c(C)n1CC	-3.3%	0.4%	-1.5%	-0.4%
COc1cc(/C=N/Nc2nc3ccccc3[nH]2)cc(Br)c1OCC(=O)N(C)C	9.8%	18.4µM*	?	2.1%
